ADAM10 inh – human ADAM10 inhibitors, primary screen, biochemical, QFRET, HTS | Disintegrin and metalloproteinase domain-containing protein 10 (Homo sapiens), O14672 | 370,000 compounds, 0.62% hits | recombinant ADAM10, EDANS/DABCYL FRET peptide cleavage, 3 h | inhibition, % at 7 µM;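 active = inhibition above a per-campaign cutoff equal to the mean of compounds falling between control-based bounds plus 3 SD, cut at about 20% in these data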;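 note: 0% = DMSO wells while the 100% control is not disclosed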
ADAM17 inh – ADAM17 inhibitors, primary screen, biochemical, QFRET; Disintegrin and metalloproteinase domain-containing protein 17 (Homo sapiens), P78536; recombinant ADAM17, EDANS/DABCYL FRET peptide cleavage; inhibition, % at 6.95 µM; 370,000 compounds, 0.83% hits;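 active = inhibition above the mean of compounds lying between control limits plus 3 SD, set per campaign, cut at about 8.5% in these data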;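 note: 0% = DMSO-only wells as the low control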
FAS-TE inh – FAS thioesterase domain inhibitors, primary screen, biochemical, fluorescence intensity, uHTS; 360,000 compounds, 0.67% hits; recombinant FAS-TE, OMFH fluorogenic substrate, fluorescence endpoint; inhibition, % at 15 µM; Fatty acid synthase (Homo sapiens), P49327; AID 602261, 2012;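 active = compounds whose normalised, plate-corrected inhibition of enzyme fluorescence in the single-dose primary screen is 50% or more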;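 note: 0% = DMSO with enzyme and 100% = substrate without enzyme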
Target sequence (P49327 whole entry, looked up, the tested form may be a part): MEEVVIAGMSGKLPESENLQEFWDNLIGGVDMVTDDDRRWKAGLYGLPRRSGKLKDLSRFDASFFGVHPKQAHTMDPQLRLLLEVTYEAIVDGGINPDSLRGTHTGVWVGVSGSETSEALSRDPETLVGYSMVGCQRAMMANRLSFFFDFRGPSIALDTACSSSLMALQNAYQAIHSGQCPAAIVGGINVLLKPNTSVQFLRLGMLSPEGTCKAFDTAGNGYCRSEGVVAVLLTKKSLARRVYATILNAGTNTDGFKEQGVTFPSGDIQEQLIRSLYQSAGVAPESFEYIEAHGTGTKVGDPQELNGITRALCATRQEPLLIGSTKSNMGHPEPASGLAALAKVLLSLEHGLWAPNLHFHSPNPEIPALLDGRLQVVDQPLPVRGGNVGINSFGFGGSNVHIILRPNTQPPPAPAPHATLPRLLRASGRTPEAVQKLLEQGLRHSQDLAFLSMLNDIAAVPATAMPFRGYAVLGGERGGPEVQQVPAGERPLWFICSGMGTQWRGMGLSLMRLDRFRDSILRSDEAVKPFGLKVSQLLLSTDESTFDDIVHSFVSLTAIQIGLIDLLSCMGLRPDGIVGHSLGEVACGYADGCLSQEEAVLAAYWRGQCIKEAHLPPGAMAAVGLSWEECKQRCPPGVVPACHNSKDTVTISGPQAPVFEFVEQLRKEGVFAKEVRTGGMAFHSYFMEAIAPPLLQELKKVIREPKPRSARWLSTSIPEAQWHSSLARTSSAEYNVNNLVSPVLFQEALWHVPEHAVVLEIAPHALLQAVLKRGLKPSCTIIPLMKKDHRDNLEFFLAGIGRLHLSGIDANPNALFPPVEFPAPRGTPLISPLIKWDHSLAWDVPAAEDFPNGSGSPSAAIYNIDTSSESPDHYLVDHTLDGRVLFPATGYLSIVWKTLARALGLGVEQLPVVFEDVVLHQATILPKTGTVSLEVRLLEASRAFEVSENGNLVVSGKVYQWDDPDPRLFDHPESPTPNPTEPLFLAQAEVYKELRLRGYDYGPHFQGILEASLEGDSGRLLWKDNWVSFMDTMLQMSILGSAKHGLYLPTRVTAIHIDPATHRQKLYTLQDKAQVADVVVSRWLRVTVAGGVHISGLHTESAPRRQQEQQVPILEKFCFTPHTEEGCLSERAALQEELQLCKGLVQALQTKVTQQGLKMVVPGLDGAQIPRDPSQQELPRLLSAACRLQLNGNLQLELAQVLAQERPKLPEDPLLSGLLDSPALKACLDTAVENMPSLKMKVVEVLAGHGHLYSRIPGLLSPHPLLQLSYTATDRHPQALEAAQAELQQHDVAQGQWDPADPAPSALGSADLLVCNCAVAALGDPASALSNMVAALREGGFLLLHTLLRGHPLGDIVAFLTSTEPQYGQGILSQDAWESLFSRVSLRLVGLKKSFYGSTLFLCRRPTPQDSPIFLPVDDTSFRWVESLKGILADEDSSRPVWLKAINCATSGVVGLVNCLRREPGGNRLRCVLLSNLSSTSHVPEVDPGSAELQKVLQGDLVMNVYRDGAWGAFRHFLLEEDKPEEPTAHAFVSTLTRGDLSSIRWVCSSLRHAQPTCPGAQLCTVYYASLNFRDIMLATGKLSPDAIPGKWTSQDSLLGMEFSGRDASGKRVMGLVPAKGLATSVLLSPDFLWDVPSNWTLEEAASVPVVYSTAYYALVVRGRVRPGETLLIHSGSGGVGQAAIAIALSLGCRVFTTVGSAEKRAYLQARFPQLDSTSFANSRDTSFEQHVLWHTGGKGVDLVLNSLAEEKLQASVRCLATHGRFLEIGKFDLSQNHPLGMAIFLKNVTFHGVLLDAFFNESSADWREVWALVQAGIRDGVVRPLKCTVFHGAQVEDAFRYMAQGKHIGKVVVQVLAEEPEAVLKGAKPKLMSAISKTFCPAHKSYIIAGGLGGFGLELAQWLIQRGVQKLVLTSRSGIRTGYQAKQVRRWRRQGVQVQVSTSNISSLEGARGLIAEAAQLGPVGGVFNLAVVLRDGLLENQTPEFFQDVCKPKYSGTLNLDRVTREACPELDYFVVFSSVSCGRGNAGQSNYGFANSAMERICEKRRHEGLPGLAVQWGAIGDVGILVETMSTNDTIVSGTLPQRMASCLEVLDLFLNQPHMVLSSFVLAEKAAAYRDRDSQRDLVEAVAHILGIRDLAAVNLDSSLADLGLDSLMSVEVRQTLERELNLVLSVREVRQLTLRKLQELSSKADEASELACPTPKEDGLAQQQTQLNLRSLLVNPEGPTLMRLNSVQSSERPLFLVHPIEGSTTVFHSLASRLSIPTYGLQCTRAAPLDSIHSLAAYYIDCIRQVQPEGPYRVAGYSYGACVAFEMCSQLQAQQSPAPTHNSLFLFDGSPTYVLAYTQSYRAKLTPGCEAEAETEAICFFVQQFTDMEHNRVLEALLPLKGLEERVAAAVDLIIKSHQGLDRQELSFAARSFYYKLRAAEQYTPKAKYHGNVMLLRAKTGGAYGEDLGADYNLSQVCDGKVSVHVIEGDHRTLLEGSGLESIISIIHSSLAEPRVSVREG
NPR1 activator – GC-A stimulated cGMP production enhancers – HEK293 GC-A cells, cGMP TR-FRET, EC30 ANP, primary screen; 370,000 compounds, 0.14% hits; Atrial natriuretic peptide receptor 1 (Homo sapiens), P16066; activation, % at 10 µM; 0% at EC30 ANP, 100% saturating ANP; AID 1671463, 2021; in the data active = activation above about 40%
NPR2 activator – human GC-B receptor activators, primary screen, HEK293 GC-B cells, cGMP TR-FRET, EC30 CNP | AID 1920062, 2024 | activation, % at 10 µM | Atrial natriuretic peptide receptor 2 (Homo sapiens), P20594 | 370,000 compounds, 0.11% hits | 0% at EC30 CNP, 100% saturating CNP;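 active = activation at 10 µM reaching about 35% in either raw or pattern-adjusted values, limit read from the data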
ADAM10 confirm – human ADAM10 inhibitors, confirmation, biochemical, QFRET, triplicate. AID 743208, 2013. shares compounds with ADAM10 inh. ADAM10 QFRET peptide cleavage, EDANS fluorescence. 2,100 compounds, 1% hits. inhibition, % at 6.95 µM;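 active = inhibition above about 20% chosen separately for each screening run, limit read from the data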;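 note: 0% = DMSO wells and 100% = marimastat wells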
ADAM17 counter – ADAM17 inhibitors, counter-screen for ADAM10 exosite inhibitor project, biochemical, QFRET, high throughput; inhibition, % at 6.95 µM; 2,100 compounds, 0.5% hits; AID 743214, 2013; ADAM17 QFRET peptide cleavage, EDANS fluorescence; shares compounds with ADAM10 inh;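 active = mean triplicate inhibition above the solvent-only control wells' mean plus 3 SD, cut at about 12% in these data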;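 note: 0% = DMSO wells and 100% = marimastat wells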
Active calls of the source: *; . = no result shown. An excerpt weighted towards active compounds, which were near 2% of everything screened.

SMILES	ADAM10 inh	ADAM17 inh	FAS-TE inh	NPR1 activator	NPR2 activator	ADAM10 confirm	ADAM17 counter
C=CCN1C(=O)[C@@H](CC(=O)N2CCN(C(=O)OCC)CC2)[C@]2(C(=O)OC)CCCCC=C12	-6	-5	.	2	8	.	.
C/C(=N\Nc1nc2ccccc2s1)c1cccs1	25*	7	28	-1	-16	8	3
COc1cc(F)c(S(=O)(=O)N2CCCN(S(=O)(=O)c3cccc(N)c3)CC2)c(F)c1	-3	-3	.	2	-2	.	.
C=CCNC(=O)CN(C(=O)Cc1ccc(Cl)cc1)c1cccc(Br)c1	8	4	.	-30	-25	.	.
CCCN(CCC)S(=O)(=O)c1ccc(C(=O)NCc2n[nH]c(=S)n2-c2ccc(Cl)c(Cl)c2)cc1	24*	6	5	-3	-1	1	1
O=[N+]([O-])c1ccc(N=NNc2ccccc2)cc1	.	.	16	.	.	.	.
O=S(=O)(c1cccc(C(F)(F)F)c1)N1CCC(CO)(CCCc2ccccc2)CC1	22*	8	28	2	5	1	1
CCN1C(=O)c2cccc3c(NC(=O)c4ccccc4)ccc1c23	-7	-2	-2	-2	1	.	.
S=c1[nH]nc(CSc2nc3ccccc3s2)n1Cc1ccccc1	22*	1	0	-2	-1	-1	0
CCc1ccc([C@@H]2CC(=O)[C@@H]3CN(S(=O)(=O)c4ccccc4)[C@H](c4ccc(OC)cc4)C[C@@H]3N2S(=O)(=O)c2ccc(C)cc2)cc1	7	4	23	-3	3	.	.
CCOC(=O)c1cnc(-n2nc(C)cc2C)nc1NCc1ccccc1	-11	-4	4	1	1	.	.
O=C(Nc1ccn(Cc2ccccc2F)n1)c1ccc(COc2ccc(Br)cc2)cc1	20*	3	34	6	7	5	1
O=C(CC1SC(=Nc2ccccc2)N(Cc2ccccn2)C1=O)Nc1ccc(Br)cc1 (centres undefined)	22*	7	28	-7	0	11	4
CCCCC[C@@H]1[C@@H]2C(=C(OCC)C[C@@H]3C(=O)N(c4ccccc4)C(=O)[C@H]23)[C@H](c2ccccc2)N1S(=O)(=O)c1ccc(C)cc1	-11	-3	27	0	0	.	.
COc1cccc(/C(=N/O)C2CC2c2ccc(Cl)cc2)c1 (centres undefined)	22*	7	-3	5	4	6	1
Cc1ccc(Cn2nnc3c(=O)[nH]c(C4CCN(S(=O)(=O)c5ccc(S(=O)(=O)NC6CC6)cc5)CC4)nc32)cc1	20*	5	-49	1	5	3	1
O=C(O)C(Nc1nc(C(F)(F)F)nc2ccccc12)c1ccccc1 (centres undefined)	20*	1	-1	1	4	1	1
Cc1cc(-c2n[nH]c(=S)n2N=Cc2ccc(O)cc2)n[nH]1	5	1	.	3	-5	.	.
Cc1ccc2nc(C3CCN(S(=O)(=O)c4ccc5ccccc5c4)CC3)[nH]c2c1	26*	6	16	-24	-8	6	2
CC(C)C[C@H](NC(=O)c1[nH]cnc1C(=O)Nc1ccc(CNC(=O)OC(C)(C)C)cc1)C(=O)OC(C)(C)C	25*	9.1*	14	2	6	25*	6
CCOC(=O)c1sc(NC(=O)Nc2ccccc2Cl)cc1C	10	2	25	-9	-3	.	.

Screening results as filed in PubChem.
